# Results as given in ChEMBL document CHEMBL3433997, “St. Jude Leishmania screening dataset” (2016).
# Target: Glucose transporter (Leishmania mexicana) (UniProt O61059)
# Assay: ST_JUDE_LEISH: Cytotoxicity at 2uM final concentration against transgenic Leishmania Mexicana promastigotes LmGT2 that are glucose transport deficient and complemented with the L. Mexicana glucose transporter 2. Activity is measured by DNA content using SYBR green in vitro
# Format: functional
row,SMILES,inhibition [%]
1,CC(C)Cn1ncc2c3c(N)nc(N)nc3ccc21,4.36
2,Cc1cccc2nc(-c3ccc(-c4ccc(CNCCNC(=O)c5ccnn5C)cc4)s3)[nH]c12,8.36
3,COc1ccc2nc(C)cc(NCc3ccc4ccccc4c3)c2c1,5.11
4,COc1cc2nc(Nc3ccc(C)cc3)nc(Nc3ccc(C)cc3)c2cc1OC,98.1
5,CCN1CCC(N2CCC(C(=O)Nc3cccc(-c4cccc(Cl)c4)c3)CC2)CC1,2.7
6,CCCN(CCC)CCCNc1ccc(C(=O)Nc2ccc(C)c(F)c2)cc1[N+](=O)[O-],74
7,O=C(NCCN1CCOCC1)c1csc(C2CCCN(C(=O)c3ccc(O)c(-c4cc(Cl)cc(Cl)c4)c3)C2)n1 (stereo not given),1.85
8,COc1ccc(CC2(c3ccc(F)cc3)N=C(N)N(CCCc3cccnc3)C2=O)cc1 (stereo not given),2.08
9,COc1ccc(CNC2Cc3ccccc3C2)cc1-c1ccc(OC)c(S(=O)(=O)NCCN2CCCC2)c1,-1.29
10,Cc1cc(-c2ccc(Cl)cc2)c2c(N)c(C(=O)Nc3ccc(F)cc3)sc2n1,0.35
11,Cc1ccc2nc(C)cc(N/N=C/c3ccc([N+](=O)[O-])cc3)c2c1,104
12,N#Cc1ccc(-c2ccc(C(=O)NCCCCN3CCC(c4ccc5c(c4OCc4ccncc4)CCCC5)CC3)cc2)cc1,1.26
13,N#Cc1ccnc(-c2ccc(CNC3CCN(CC4Cn5c(=O)ccc6ccc(F)c4c65)CC3)cc2)c1 (stereo not given),4.88
14,COc1cc2nc(N3CCC(CNC(=O)c4ccc(-c5ccccc5)cc4)CC3)nc(N)c2cc1OC,0.24
15,Clc1ccc(-c2cc3c(NCc4ccncc4)nccc3s2)cc1,2.2
16,Cc1cc2nc(-c3ccc(/C=C/C(=O)NCCCc4ccccc4)cc3)[nH]c2cc1C,1.65
17,CCc1ccc(C2CCN(CCCCNC(=O)c3ccc(NC(=O)c4ccc(Cl)cc4)cc3)CC2)c(OCCO)c1,1.61
18,O=C(NCCCc1ccccc1)c1csc(C2CCCN(C(=O)c3ccc(O)c(-c4ccccc4)c3)C2)n1 (stereo not given),-4.23
19,Fc1ccccc1COc1ccc(Nc2ncnc3ccc(I)cc23)cc1Cl,4.67
20,CCCCC(=O)Nc1ccc(Nc2nc(C)cc(N3CCCC3)n2)cc1,3.88

row,SMILES,inhibition [%]
1,CSCCCN1CCC(O)(c2ccc3oc(C(=O)Nc4ccc5sc(C)nc5c4)cc3c2)CC1,14.7
2,CNC(=O)c1cnc(Nc2ccc(OCC(O)CN(C)C)cc2)nc1Nc1cccc(Br)c1 (stereo not given),9.84
3,CC(C)(C)c1ccc(NC(=O)c2cccc(CN3CCCN(Cc4cccc(C#N)c4)CC3)c2)cc1,0.63
4,CC1(C)NC(N)=NC(=N)N1OCCCOc1ccc([N+](=O)[O-])cc1,0.11
5,CCCn1c(O)nnc1SCC(=O)Nc1cc(Cl)ccc1Cl,-0.21
6,Cc1ccccc1OCC(=O)Nc1ccc(-c2nc3cc4ccccc4cc3[nH]2)cc1,4.05
7,COc1ccc2nccc([C@@H](O)CN3CCC(NC(=O)/C=C/c4cccc(NC(C)=O)c4)CC3)c2c1,4.66
8,COc1ccc(Nc2nc(NCc3cccc(NS(C)(=O)=O)c3)cc(-c3ccc(OC)cc3)n2)cc1,1.09
9,N=C(N)c1ccc(NC(=O)Cc2nc3cc(C(=N)N)ccc3[nH]2)cc1,-0.08
10,O=S(=O)(NCCN1CCCC1)c1ccc(-c2ccc(CNCc3ccsc3)cc2)s1,4.76
11,CC(C)NCc1cccc(-c2cccc(-c3nc4cc(F)ccc4[nH]3)c2)c1,11.6
12,COc1cc2nc(N3CCC(CNC(=O)c4ccc(NC(=O)c5ccc(Cl)cc5)cc4)CC3)nc(N)c2cc1OC,0.86
13,Cc1cc(NC(=O)NCCN2CCC(NC(=O)c3ccc(F)cc3)CC2)c2ccccc2n1,-3.5
14,CC(CN(C)C)Oc1ccc2nc(-c3cccc(OCc4ccccc4)c3)[nH]c2c1C#N (stereo not given),0.08
15,Cc1c(C)n(C2CCCCC2)c2ncnc(OC3CCN(CC(=O)NC4CC4)CC3)c12,1.68
16,OCC1CCN(Cc2ccc(-c3cccc(-c4nc5cc(C(F)(F)F)ccc5[nH]4)c3)cc2)CC1,7.35
17,Cc1cc(O)c2c3c1C(=O)C=C1C3c3c(c(O)cc(O)c3C(=O)C1(C)C)C2=O (stereo not given),-3.43
18,COc1ccc(NC(=O)CCNc2cc(C)nc(Nc3ccccc3)n2)cc1,5.8
19,O=C(Nc1ccc(CCNC2=NCCN2)cc1)Nc1ccc(CCNC2=NCCN2)cc1,3.62
20,Nc1nc(N)c2c(CCc3ccc(Cl)c(Cl)c3)cccc2n1,8.14
